Columns and labels:
Assay in all cases: thermal shift delta Tm vs DMSO control; higher = stronger stabilization (binding)
Conditions in all cases: 12.5 µM; protein concentration 2 µM
[1] = tested on: LOC_OS02G45750-cb003
In short: (§1)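 Thermal shift values come from differential scanning fluorimetry on purified rice kinase domains made in E. coli, with melting temperatures obtained from Boltzmann fits. Samples of 19.5 μl held 2 μM kinase, 100 mM potassium phosphate pH 7.5, 150 mM NaCl, 10% glycerol, 5 × SYPRO Orange and compound in DMSO, and were heated from 25°C to 95°C at 0.05°C/s. Each shift is a triplicate mean relative to the DMSO-only protein sample.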

[2] = tested on: LOC_OS02G54510-cb004
In short: as §1

[3] = tested on: LOC_OS03G04050-cb001
In short: as §1

[4] = tested on: LOC_OS03G12390-cb001
In short: as §1

[5] = tested on: LOC_OS03G27990-cb004
In short: as §1

[6] = tested on: LOC_OS03G50450-cb001
In short: as §1

[7] = tested on: LOC_OS03G50810-cb003
In short: as §1

[8] = tested on: LOC_OS04G35114-cb001
In short: as §1

[9] = tested on: T1, LOC_OS04G38480-cb003
T1 sequence (whole entry): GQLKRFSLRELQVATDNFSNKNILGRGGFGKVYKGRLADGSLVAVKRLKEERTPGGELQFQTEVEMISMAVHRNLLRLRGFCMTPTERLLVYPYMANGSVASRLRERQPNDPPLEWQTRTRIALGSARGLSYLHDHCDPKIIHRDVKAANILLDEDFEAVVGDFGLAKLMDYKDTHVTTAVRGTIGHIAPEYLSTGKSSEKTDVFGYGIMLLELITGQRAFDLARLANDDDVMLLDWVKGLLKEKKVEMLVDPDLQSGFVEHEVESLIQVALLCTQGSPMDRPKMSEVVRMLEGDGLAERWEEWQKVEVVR
In short: as §1

[10] = tested on: T2, LOC_OS04G41100-cb001
T2 sequence (whole entry): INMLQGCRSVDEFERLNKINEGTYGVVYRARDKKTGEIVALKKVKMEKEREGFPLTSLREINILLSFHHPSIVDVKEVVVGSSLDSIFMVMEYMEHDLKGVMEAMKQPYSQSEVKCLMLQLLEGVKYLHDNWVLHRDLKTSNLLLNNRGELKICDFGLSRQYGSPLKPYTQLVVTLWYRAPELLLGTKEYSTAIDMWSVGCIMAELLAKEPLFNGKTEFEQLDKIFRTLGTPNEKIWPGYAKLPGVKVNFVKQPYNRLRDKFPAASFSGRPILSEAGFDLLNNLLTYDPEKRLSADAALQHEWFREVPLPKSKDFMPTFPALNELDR
In short: as §1

[11] = tested on: LOC_OS04G57630-cb004
In short: as §1

[12] = tested on: LOC_OS05G07850-cb002
In short: as §1

[13] = tested on: LOC_OS05G16824-cb004
In short: as §1

[14] = tested on: LOC_OS05G28520-cb001
In short: as §1

[15] = tested on: LOC_OS05G30820-cb001
In short: as §1

[16] = tested on: LOC_OS05G43570-cb004
In short: as §1

[17] = tested on: LOC_OS06G16330-cb003
Sequence of LOC_OS06G16330-cb003 (as listed by the source): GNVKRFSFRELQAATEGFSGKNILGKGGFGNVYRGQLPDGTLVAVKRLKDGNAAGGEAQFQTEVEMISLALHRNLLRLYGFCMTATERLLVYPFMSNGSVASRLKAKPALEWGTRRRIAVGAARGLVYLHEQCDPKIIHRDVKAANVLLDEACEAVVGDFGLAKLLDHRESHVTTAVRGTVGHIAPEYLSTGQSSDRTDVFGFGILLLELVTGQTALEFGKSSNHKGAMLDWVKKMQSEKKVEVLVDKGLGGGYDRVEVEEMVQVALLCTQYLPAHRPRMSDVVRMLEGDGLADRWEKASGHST
In short: as §1

[18] = tested on: T3, LOC_OS06G22820-cb001
T3 sequence (whole entry): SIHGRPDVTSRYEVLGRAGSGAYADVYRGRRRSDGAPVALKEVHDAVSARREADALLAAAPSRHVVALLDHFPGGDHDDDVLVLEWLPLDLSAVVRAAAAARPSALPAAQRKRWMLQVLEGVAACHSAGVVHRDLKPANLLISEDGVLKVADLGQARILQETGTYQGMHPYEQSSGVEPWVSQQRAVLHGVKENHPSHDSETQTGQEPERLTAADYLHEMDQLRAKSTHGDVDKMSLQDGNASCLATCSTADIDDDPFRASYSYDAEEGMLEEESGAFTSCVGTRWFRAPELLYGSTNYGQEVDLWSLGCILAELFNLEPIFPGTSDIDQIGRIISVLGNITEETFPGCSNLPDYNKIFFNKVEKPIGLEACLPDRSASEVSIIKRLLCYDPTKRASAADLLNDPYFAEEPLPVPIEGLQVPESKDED
In short: as §1

[19] = tested on: LOC_OS07G06570-cb004
In short: as §1

[20] = tested on: LOC_OS07G07230-cb001
In short: as §1
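Also: purified Escherichia coli-expressed rice kinase domain construct.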

SMILES	thermal shift delta Tm [1] [°C]	thermal shift delta Tm [2] [°C]	thermal shift delta Tm [3] [°C]	thermal shift delta Tm [4] [°C]	thermal shift delta Tm [5] [°C]	thermal shift delta Tm [6] [°C]	thermal shift delta Tm [7] [°C]	thermal shift delta Tm [8] [°C]	thermal shift delta Tm [9] [°C]	thermal shift delta Tm [10] [°C]	thermal shift delta Tm [11] [°C]	thermal shift delta Tm [12] [°C]	thermal shift delta Tm [13] [°C]	thermal shift delta Tm [14] [°C]	thermal shift delta Tm [15] [°C]	thermal shift delta Tm [16] [°C]	thermal shift delta Tm [17] [°C]	thermal shift delta Tm [18] [°C]	thermal shift delta Tm [19] [°C]	thermal shift delta Tm [20] [°C]
Cc1ccc(S(=O)(=O)/C=C/C#N)cc1	-0.28	1.4	0.67	-0.03	-0.15	0.08	-1.25	0.08	0.47	-0.67	2.48	7.56	-14.7	0.54	-0.01	-0.14	-0.31	0.01	1.13	-0.21
O=c1cc(N2CCOCC2)oc2c(-c3cccc4c3sc3ccccc34)cccc12	1.11	0.33	0.66	-0.18	0.6	0.91	0.32	0.58	0.87	-0.31	-0.76	0.31	-2.7	0.25	0.1	-0.66	-1.48	0.17	0.25	-0.42
CN1CCN(Cc2ccc(NC(=O)Nc3ccc(Oc4ccnc(N)n4)cc3)cc2C(F)(F)F)CC1	5.22	7.6	0.12	1.46	0.06	-0.31	3.62	0.16	2.07	6.72	6.19	11.9	-5.04	0.9	0.74	1.72	5.38	0.66	0.91	-1.04
O=C(O)[C@]1(Cc2cccc(Nc3nccs3)n2)CC[C@@H](Oc2cccc(Cl)c2F)CC1	1.57	4.63	0.19	7.89	0.23	1.68	2.52	9.74	4.53	0.24	1.26	13	2.5	0.88	4.08	0.24	20.6	0.38	0.16	-1.36
Nc1nc(N)c2nc(-c3cccc(O)c3)c(-c3cccc(O)c3)nc2n1	0.83	0.31	0.2	0.79	1.44	0.33	0.34	0.99	1.12	0.63	0.04	5.27	-5.41	0.94	0.79	0.92	0.76	0.53	1.54	0.2
FC(F)c1nc2ccccc2n1-c1nc(N2CCOCC2)nc(N2CCOCC2)n1	0.78	0.23	0.44	0.51	0.31	0.75	0.35	0.03	1.98	0.9	0.39	0.04	1.24	0.54	0.54	0.5	0.49	0.93	0.84	0.3
CCS(=O)(=O)Nc1ccc2c(c1)/C(=C(/Nc1ccc(CN3CCCCC3)cc1)c1ccccc1)C(=O)N2 [Hesperadin]	14.4	0.53	0.02	8.56	2.77	2.45	11.8	13.2	4.11	0.76	7.62	11.8	16.8	-0.02	2.48	0.56	13.1	0.6	0.84	-0.17
CC1=C(C(=O)Nc2cc3cn[nH]c3cc2F)C(c2ccc(C(F)(F)F)cc2)CC(=O)N1 (stereo not given)	0.16	0.13	0.03	0.32	-0.07	0.15	0.56	0.15	0	0.48	-0.15	0.48	-6.69	-0.3	0.33	1.08	-0.13	0.24	0.71	0.37
Nc1cc(C(F)(F)F)c(-c2cc(N3CCOCC3)nc(N3CCOCC3)n2)cn1 [Buparlisib (BKM120, NVP-BKM120)]	0.32	-0.07	0.3	-0.03	0.23	0.11	0.38	0.31	0.85	0.22	0.52	0.95	-3.32	0.28	0.66	0.71	0.02	0.75	0.64	-0.59
Cc1ccc(Nc2nccc(N(C)c3ccc4c(C)n(C)nc4c3)n2)cc1S(N)(=O)=O [Pazopanib]	3.24	0.61	0.35	0.19	0.23	0.21	0.98	4.53	1.63	3.44	1.64	7.82	3.43	0.62	0.59	-0.2	4.07	0.36	1.66	0.5
Nc1nc2cc(-c3ccc4ncc(C(=O)N5CCOCC5)n4c3)ccc2o1 [Serabelisib (INK-1117,MLN-1117,TAK-117)]	1.65	0.12	0.57	0.22	0.37	0.93	0.42	1.85	0.6	0.51	0.92	2.64	6.24	0.55	0.04	0.35	0.24	0.5	1.85	0.61
CNC(=O)c1ccc(-c2cnc3ncc(Cc4ccc5ncccc5c4)n3n2)cc1F	0.61	0.23	0.48	-0.1	0.21	0.36	0.27	0.19	2.02	0.27	0.55	0.67	-1.29	0.04	0.18	0.63	-2.08	0.46	1.26	0.89

Source: the supplement of paper PMC9694430
